Pf growth 48h – inhibits P. falciparum growth in the first generation, 48 h; P. falciparum luciferase growth in erythrocytes, 48 h; Potency, µM (doses to about 28.7 µM), inactives show at the highest dose activity change, negative = inhibition, usual class: inhibitors; 5.9% of 310,000 active; also: potency is read from the fitted curve at half-maximal effect; % is scaled to controls: 0 for no effect and ±100 for the full control effect
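Luminescence readout; reporter = integrated firefly luciferase in P. falciparum. RBC culture at 2% hematocrit, 0.1% parasitemia final, 37 C/5% CO2; decreased signal taken as growth inhibition.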
Sm TGR inh – blocks Schistosoma mansoni thioredoxin glutathione reductase; 3% of 360,000 active; Q962Y6; Potency, µM (highest dose often 114 µM), inactives show at the highest dose activity change, negative = inhibition, hits mostly inhibitors; purified TGR, DTNB reduction, TNB absorbance 405 nm; also: potency is read from the fitted curve at half-maximal effect; % is scaled to controls: 0 for no effect and ±100 for the full control effect; nearly all actives have a fitted effect of over 60% in size
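TGR 20 nM + NADPH 100 uM (dispensed conc.), cpd preinc 15 min RT; start with NADPH (500 uM addition) then DTNB (15 mM addition). Kinetic TNB absorbance, 405 nm filter. Four-parameter Hill fit across titration.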
Pf growth 96h – P. falciparum growth inhibition at 96 hour, primary screen for plastid delayed-death inhibitors. P. falciparum luciferase reporter growth, 96 h. Potency, µM (doses to about 28.7 µM), inactives show at the top dose activity change, negative = inhibition, usual class: inhibitors. 6.9% of 320,000 active. AID 504834; also: potency is read from the fitted curve at half-maximal effect; % is scaled to controls: 0 for no effect and ±100 for the full control effect
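Plates of compound plus infected erythrocytes (2% hematocrit, 0.05% parasitemia final) incubate 96 hours, 37 C, 5% CO2. Detection reagent added; reduced luminescence from the parasites' luciferase reporter flags inhibition.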
SARS PLpro yeast-1 – blocks SARS-CoV papain-like protease in a yeast assay; S. cerevisiae expressing SARS-CoV PLpro, growth rescue; Potency, µM (top dose mostly 32.9 µM), for inactives: at the top dose activity, positive = growth rescue, usual class: activators; 0.19% of 330,000 active; calls by dose curve; also: potency is read from the fitted curve at half-maximal effect; 0% is about no effect; nearly all actives have a fitted effect of over 55% in size
SARS PLpro yeast-2 – Rescues yeast growth by inhibiting SARS-CoV PLpro | shares compounds with SARS PLpro yeast-1 | yeast expressing SARS-CoV PLpro, growth phenotype rescue | calls only | 19% of 1,000 active; call rule not given here
CLK4 ADP-Glo – confirmation of inhibitors of human CDC-like kinase 4; shares compounds with Pf growth 48h; 80% of 65 active; AID 1969; recombinant Clk4, RS peptide, ADP-Glo luminescence; Potency, µM (doses to about 80 µM), inactives show at the highest dose activity, negative = inhibition, hits mostly inhibitors
Target sequence (Q9HAZ1 whole entry, looked up): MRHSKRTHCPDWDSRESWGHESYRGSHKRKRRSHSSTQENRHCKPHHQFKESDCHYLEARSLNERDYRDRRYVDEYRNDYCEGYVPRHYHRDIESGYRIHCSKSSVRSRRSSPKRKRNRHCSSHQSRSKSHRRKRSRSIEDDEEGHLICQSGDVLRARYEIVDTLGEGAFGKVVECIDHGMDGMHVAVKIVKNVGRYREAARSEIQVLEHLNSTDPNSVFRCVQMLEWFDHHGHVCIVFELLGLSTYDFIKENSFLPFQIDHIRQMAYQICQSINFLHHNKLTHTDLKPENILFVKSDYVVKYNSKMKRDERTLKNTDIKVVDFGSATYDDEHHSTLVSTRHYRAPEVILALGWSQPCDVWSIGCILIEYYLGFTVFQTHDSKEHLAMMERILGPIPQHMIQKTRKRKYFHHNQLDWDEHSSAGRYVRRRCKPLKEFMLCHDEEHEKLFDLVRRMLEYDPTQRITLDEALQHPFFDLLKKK
CLK4 cf ADP-FP – CLK4 (human) inhibition, Transcreener FP confirmation; shares compounds with Pf growth 48h; recombinant Clk4, ADP Transcreener FP, RS peptide; Potency, µM (series often up to 80 µM), inactives show at the highest dose activity, negative = inhibition, most hits filed as inhibitors; 70% of 65 active; AID 1983
The depositor's hits bear a star; i = inactive; ? = inconclusive; · = no result given; ! = not confirmed by another sample. Sampled rows, rich in hits. Any-hit rate of the full collection: about 12%. Unless noted, calls follow the shape of the dose curve; as a rule, active = well fitted curve in the direction sought with a large enough effect; inconclusive = small, poorly fitted or top-dose-only effect, or another doubt; inactive = no such curve, though single readings can be large; an effect the other way counts as inactive or inconclusive.

SMILES	Pf growth 48h	Sm TGR inh	Pf growth 96h	SARS PLpro yeast-1	CLK4 ADP-Glo	CLK4 cf ADP-FP	others
COCCn1c(SCC(=O)N(C)c2ccccc2)nc2c([nH]c3ccccc32)c1=O	?	6%	?	1%	·	·
Clc1cccc(-c2ccc3ncnc(NCc4ccc5c(c4)OCO5)c3c2)c1	6.6µM*	4%	1.5µM*	-4%	?	?
Cc1csc(CNc2ncnc3ccc(-c4cccnc4)cc23)c1	?	3%	10µM*	2%	4.5µM*	11µM*
CCN(CC)c1ccc(/C=N/NC(=S)NCc2ccc(OC)cc2)cc1	?	-1%	?	17%	·	·
COc1cccc(-c2ccc3ncnc(NCc4cc(C)cs4)c3c2)c1	6.6µM*	-3%	4.1µM*	6.3µM*!	0.89µM*	1.3µM*	SARS PLpro yeast-2=i
CCOc1ccccc1NC(=O)CSc1nc2c(oc3ccccc32)c(=O)n1C(C)C	·	1%	·	·	·	·
Cn1c(=O)c2c(nc(N3CCN(c4ccccc4)CC3)n2CCCc2ccccc2)n(C)c1=O	?	-1%	-15%	-2%	·	·
Cn1ccc2cc(-c3ccc4ncnc(NCc5ccc6c(c5)OCO6)c4c3)ccc21	13µM*	-16%	?	2%	?	-17%
C/C(=N\NC(=S)NCc1ccccc1)c1ccccc1F	?	9%	-28%	23%	·	·
Cc1csc(CNc2ncnc3ccc(-c4ccc5c(c4)OCCO5)cc23)c1	12µM*	-9%	?	-6%	0.45µM*	0.56µM*
COc1cccc(-c2ccc3ncnc(NCc4ccc5c(c4)OCO5)c3c2)c1	9.3µM*	-1%	7.4µM*	3%	1.3µM*	2.2µM*
c1nc(NCc2ccc3c(c2)OCO3)c2cc(-c3ccc4c(c3)OCCO4)ccc2n1	13µM*	-1%	?	2%	1.8µM*	2.2µM*
COc1cccc(-c2ccc3ncnc(N(C)Cc4ccco4)c3c2)c1	?	-5%	15µM*	-5%	0.35µM*	0.45µM*
O=C(O)[C@H]1CCC(=O)N1Cc1ccco1	13%	-15%	42%	-1%	·	·
c1cncc(CNc2ncnc3ccc(-c4ccc5c(c4)OCO5)cc23)c1	?	16%	8%	7%	0.13µM*	0.089µM*
Cc1cccc(-c2ccc3ncnc(NCc4cccnc4)c3c2)c1	9.3µM*	-9%	?	6.3µM*!	6.3µM*	10µM*	SARS PLpro yeast-2=i
CCOc1ccc(NC(=O)c2c(NCc3cccs3)sc3c2CCC(C)C3)cc1 (stereo not drawn)	·	-10%	·	·	·	·
Cc1csc(CNc2ncnc3ccc(-c4ccc5c(c4)OCO5)cc23)c1	10µM*	-2%	3.3µM*	5%	0.16µM*	0.16µM*
N#Cc1ccccc1S(=O)(=O)N1CCCC(c2nc3c(nnn3Cc3cccc(Cl)c3)c(=O)[nH]2)C1 (stereo not drawn)	·	-8%	·	·	·	·
Cc1csc(CNc2ncnc3ccc(-c4ccoc4)cc23)c1	13µM*!	-28%	?	6%	0.56µM*	0.56µM*
Cc1cccc(-c2ccc3ncnc(NCc4cccs4)c3c2)c1	3.7µM*!	-2%	3.3µM*	6.3µM*!	7.9µM*	16µM*	SARS PLpro yeast-2=i
CC(=O)N/C(=C/c1ccccc1)C(=O)NC(Cc1ccccc1)C(=O)O (stereo not drawn)	8%	4%	-7%	?	·	·	SARS PLpro yeast-2=i
COCCC1CCCCN1C(=O)c1cc(COc2ccc(-n3cncn3)cc2)on1 (stereo not drawn)	11%	-9%	?	?	·	·	SARS PLpro yeast-2=i
CSc1ncccc1C(=O)Nc1ccc(OC(F)(F)F)cc1	10%	0%	42%	-2%	·	·
CCc1ccc(N2C(=O)CSC23C(=O)N(Cc2cccc(OC)c2)c2ccccc23)cc1 (stereo not drawn)	·	10%	·	·	·	·
OC1(c2cccc(C(F)(F)F)c2)CCN(Cc2nnnn2CCc2ccccc2)CC1	?	7%	31%	?	·	·	SARS PLpro yeast-2=i
CC(C)c1ccc(Nc2sc(C(=O)c3ccccc3)c(N)c2S(=O)(=O)c2ccccc2)cc1	·	3%	·	·	·	·
COc1cc(/C=C/C(=O)OC(C)C(=O)Nc2ccc(Cl)cn2)ccc1OC(F)F (stereo not drawn)	·	·	·	-7%	·	·
COc1nc(-c2ccccc2)ccc1-c1noc(-c2cccnc2)n1	0%	18%	0%	14%	·	·

Screens (PubChem BioAssay)
